In PubChem BioAssay (NCATS):
A number with no mark means an inactive call. The rule behind the calls is not given here.

System: HIV-1 nucleocapsid protein NCp7 (binding to TG oligonucleotide)
Test: HIV Nucleocapsid (AID 346);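 note: potency is for inhibitors that block NC binding and lower polarization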
Details: HIV-1 NC / fluorescein-TGTGTGTG probe, fluorescence polarization
Method in brief: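 10 nM TG4xF probe with 100 nM nucleocapsid protein in high-salt Hepes pH 7.5 (250mM NaCl) containing 1uM ZnCl2 and reducing agents. Compound inhibition of binding was read as fluorescein polarization after 1 hr at room temperature.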
Potency is the fitted concentration of half-maximal effect.

Row | SMILES | Potency
1 | CN(C)Cc1ccccc1-c1cncnc1Nc1ccncc1 | > 20 µM
2 | CN(C)Cc1ccccc1-c1nc(NCc2cccs2)c2ccccc2n1 | > 20 µM
3 | Cn1cccc1C(=O)N1CCC[C@@]2(CCN(C(c3ccccc3)c3ccccc3)C2)C1 | > 20 µM
4 | COC(=O)N1CCC2(CCCN(c3ncccn3)C2)CC1 | > 20 µM
5 | CNc1ncncc1-c1ccccc1CN(C)C | > 20 µM
6 | COc1ncc2nc(-c3ccc(F)cc3)c(=O)n(C[C@H]3CCCO3)c2n1 | > 20 µM
7 | Cc1noc(C)c1-c1cc(NC2CC2)ncn1 | > 20 µM
8 | CN1CCN(c2ncncc2-c2cccnc2)CC1 | > 20 µM
9 | CN(C)c1ncc2nc(-c3ccc(Cl)cc3)c(=O)n(C[C@H]3CCCO3)c2n1 | > 20 µM
10 | Cc1nc2cnc(OCc3ccccc3)nc2n(C)c1=O | > 20 µM
11 | COCCn1c(=O)c(-c2cccc(C#N)c2)nc2cnc(Oc3ccc(OC)cc3)nc21 | > 20 µM
12 | Cn1cccc1C(=O)N1CCC2(CC1)CN(Cc1cc(C(F)(F)F)cc(C(F)(F)F)c1)C2 | > 20 µM
13 | COc1ccc(CNc2cc(-c3cccc(NS(C)(=O)=O)c3)ncn2)c(OC)c1 | > 20 µM
14 | COCCNc1ccnc(-c2cccc(NS(C)(=O)=O)c2)n1 | > 20 µM
15 | COCC(=O)N1CCC2(CCN(Cc3ccccc3OC)CC2)CC1 | > 20 µM
16 | O=C(c1cnccn1)N1CCC[C@@]2(CCN(c3ncccn3)C2)C1 | > 20 µM
17 | CN1CCN(c2ncc3ncc(=O)n(-c4ccccc4)c3n2)CC1 | > 20 µM
18 | CN(C)Cc1ccccc1-c1cc(NCc2cccs2)ncn1 | > 20 µM
19 | O=C(c1cnccn1)N1CCC2(CC1)CN(c1ccccn1)C2 | > 20 µM
20 | N#Cc1cccc(NC(=O)N2CC[C@@]3(CCCN(C(=O)c4ccncc4)C3)C2)c1 | > 20 µM

Row | SMILES | Potency
21 | COc1ccc(NC(=O)N2CC3(CCN(C(=O)c4cc(C(F)(F)F)cc(C(F)(F)F)c4)CC3)C2)cc1 | > 20 µM
22 | COc1ccc(-c2nc3cnc(N4CCOCC4)nc3n(C[C@H]3CCCO3)c2=O)cc1 | > 20 µM
23 | Cc1ccccc1-c1cncnc1NCc1ccccc1 | > 20 µM
24 | O=C(Nc1cccc(F)c1)N1CC2(CCN(C(=O)c3ccncc3)CC2)C1 | > 20 µM
25 | CS(=O)(=O)N1CCC2(CCN(C(=O)Nc3cccc(F)c3)CC2)CC1 | > 20 µM
26 | COc1ccccc1CNc1ccnc(-c2cccnc2)n1 | > 20 µM
27 | COc1ccccc1-c1cc(NCc2cccc(C)c2)ncn1 | > 20 µM
28 | CN(C)C(=O)c1ccc(-c2nc(Nc3ccncc3)c3ccccc3n2)cc1 | > 20 µM
29 | COc1cccc(Cn2c(=O)cnc3cnc(N4CCOCC4)nc32)c1 | > 20 µM
30 | COCC(=O)N1CCC[C@@]2(CCN(C(=O)Nc3cccc(C#N)c3)C2)C1 | > 20 µM
31 | CCNc1ncc2nc(C)c(=O)n(-c3ccc(OC)cc3)c2n1 | > 20 µM
32 | COc1ccc(CNc2ccnc(-c3ccccc3Cl)n2)c(OC)c1 | > 20 µM
33 | CS(=O)(=O)N1CCC2(CCCN(c3cccc(-c4ccccc4)c3)C2)CC1 | > 20 µM
34 | Cc1cnc(CNc2ccnc(-c3ccccc3Cl)n2)cn1 | > 20 µM
35 | COc1ccc(C(=O)N2CCC[C@@]3(CCN(C)C3)C2)cc1 | > 20 µM
36 | O=C(c1cccc(F)c1)N1CCC2(CCN(Cc3nccs3)CC2)CC1 | > 20 µM
37 | COC(=O)N1CCC2(CCCN(Cc3nccs3)C2)CC1 | > 20 µM
38 | Cc1nc2cnc(N3CCOCC3)nc2n(CCc2ccccc2)c1=O | > 20 µM
39 | COc1ccc(C(=O)N2CCC3(CCN(C(=O)Nc4cccc(C#N)c4)CC3)CC2)cc1 | > 20 µM
